Activity calls are given as the source filed them. How the source made its calls: active means hit-call score of the fitted dose curve at least 0.9, where 1 is the maximum; inactive means score below 0.9.
How the values were obtained:
[1] = ATG_CRE_CIS: Attagene CIS-FACTORIAL HepG2 Assay for human cAMP Responsive Element (CRE) binding protein 3 (AID 2282926); settings: HepG2 CRE cis-reporter, Attagene multiplexed mRNA; actives raise or lower the signal
In short: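 We dosed HepG2 cells bearing multiple cis-promoter reporter units for 24 h and measured reporter mRNA by RT-PCR with capillary electrophoresis detection. Bidirectional concentration-response fitting used DMSO as negative control.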

[2] = target: CCAAT/enhancer-binding protein beta (Homo sapiens) (UniProt P17676); assay: ATG_C_EBP_CIS: Attagene CIS-FACTORIAL HepG2 Assay for human CCAAT/Enhancer Binding Protein (C/EBP) beta (AID 2282927); settings: HepG2 Attagene cis-factorial transcription factor reporter; actives raise or lower the signal
Sequence of CCAAT/enhancer-binding protein beta (Homo sapiens) (P17676 whole entry, looked up): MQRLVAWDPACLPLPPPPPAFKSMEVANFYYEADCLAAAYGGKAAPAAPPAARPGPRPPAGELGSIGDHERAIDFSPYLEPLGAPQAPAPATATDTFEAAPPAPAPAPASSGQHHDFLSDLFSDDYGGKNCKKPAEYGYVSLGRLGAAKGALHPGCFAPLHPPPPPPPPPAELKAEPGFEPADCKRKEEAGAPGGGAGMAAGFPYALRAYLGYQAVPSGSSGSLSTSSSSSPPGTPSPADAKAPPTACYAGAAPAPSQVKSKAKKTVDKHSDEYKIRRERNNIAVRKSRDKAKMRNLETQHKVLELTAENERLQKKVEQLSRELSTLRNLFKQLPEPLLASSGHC
In short: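 RT-PCR/capillary electrophoresis fluorescence of reporter mRNA, 24 h post-dose, in HepG2 cells carrying transfected cis-promoter reporter units. Bidirectional curve fitting against DMSO baseline captures gain or loss of signal.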

[3] = ATG_CMV_CIS: Attagene CIS-FACTORIAL HepG2 Assay for human CMV (Internal Marker) (AID 2282928); settings: HepG2 CMV promoter reporter, transcription factor profiling; actives raise or lower the signal;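 further: endpoint acts as a background internal control marker rather than a target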
In short: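 Endogenous transcription factor activity read in HepG2 via transfected cis-promoter reporter units. After 24 h dosing, reporter mRNA measured by RT-PCR/capillary electrophoresis; gain or loss of signal fit relative to DMSO.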

[4] = ATG_DR4_LXR_CIS: Attagene CIS-FACTORIAL HepG2 Assay for human Liver X Receptor (LXR), DR4 submotif (AID 2282929); settings: HepG2 Attagene DR4 cis-reporter, mRNA transcription; actives raise or lower the signal
In short: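 HepG2 cells transiently transfected with cis-promoter-driven multiplexed reporter units (DR4 element) were dosed for 24 h. Reporter mRNA was quantified by RT-PCR, fluorescent primer extension, HpaI digestion and capillary electrophoresis; bidirectional fitting versus DMSO baseline.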

[5] = target: Aryl hydrocarbon receptor (Homo sapiens) (UniProt P35869); assay: ATG_Ahr_CIS: Attagene CIS-FACTORIAL HepG2 Assay for human Aryl Hydrocarbon Receptor (Ahr) (AID 2282930); settings: HepG2 AhR cis-factorial reporter transcription; actives raise or lower the signal
Sequence of Aryl hydrocarbon receptor (Homo sapiens) (P35869 whole entry, looked up): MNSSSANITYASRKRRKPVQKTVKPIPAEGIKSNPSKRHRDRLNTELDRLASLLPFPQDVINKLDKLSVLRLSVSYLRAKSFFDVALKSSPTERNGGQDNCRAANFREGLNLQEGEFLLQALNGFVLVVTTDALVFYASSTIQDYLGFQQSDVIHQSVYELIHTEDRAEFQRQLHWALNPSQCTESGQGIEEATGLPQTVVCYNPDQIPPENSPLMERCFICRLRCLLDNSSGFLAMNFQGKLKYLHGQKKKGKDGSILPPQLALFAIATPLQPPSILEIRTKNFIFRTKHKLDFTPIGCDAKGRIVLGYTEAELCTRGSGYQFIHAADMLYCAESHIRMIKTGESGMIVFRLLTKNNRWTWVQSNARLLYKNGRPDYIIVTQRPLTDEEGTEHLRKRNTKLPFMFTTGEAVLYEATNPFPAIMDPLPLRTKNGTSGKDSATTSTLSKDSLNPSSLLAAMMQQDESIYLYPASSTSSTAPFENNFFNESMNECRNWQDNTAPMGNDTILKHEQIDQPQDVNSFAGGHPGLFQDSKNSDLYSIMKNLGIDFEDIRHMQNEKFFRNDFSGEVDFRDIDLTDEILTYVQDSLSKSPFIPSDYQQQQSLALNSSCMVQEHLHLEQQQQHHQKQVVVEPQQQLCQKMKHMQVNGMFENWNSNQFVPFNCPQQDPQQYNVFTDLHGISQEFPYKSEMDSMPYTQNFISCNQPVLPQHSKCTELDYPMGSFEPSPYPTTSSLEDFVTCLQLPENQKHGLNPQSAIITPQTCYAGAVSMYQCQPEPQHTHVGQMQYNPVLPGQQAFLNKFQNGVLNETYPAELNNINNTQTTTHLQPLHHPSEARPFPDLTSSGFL
In short: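 HepG2 cells transiently transfected with cis-element-driven multiplexed reporter transcription units; endogenous transcription factor activity measured as reporter mRNA 24 h after dosing. RT-PCR, 6-FAM labelling, HpaI digestion, capillary electrophoresis; bidirectional fitting versus DMSO baseline.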

[6] = ATG_AP_1_CIS: Attagene CIS-FACTORIAL HepG2 Assay for human Activator Protein 1 (AP-1) (AID 2282931); settings: HepG2 Attagene cis-factorial AP-1 reporter mRNA; actives raise or lower the signal
In short: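 HepG2 cells transiently transfected with cis-element-driven multiplex reporter units; 24 h compound exposure. Reporter mRNA quantified by RT-PCR, FAM-labelled fragments resolved by capillary electrophoresis; bidirectional fit versus DMSO baseline.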

[7] = ATG_AP_2_CIS: Attagene CIS-FACTORIAL HepG2 Assay for human Activator Protein 2 (AP-2) (AID 2282932); settings: HepG2 AP-2 cis-reporter, Attagene transcription factor profiling; actives raise or lower the signal
In short: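 HepG2 cells were transiently transfected with multiple cis-promoter reporter transcription units and dosed for 24 h. Reporter mRNA was measured by RT-PCR with capillary electrophoresis fluorescence; bidirectional fits relative to DMSO baseline.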

[8] = ATG_BRE_CIS: Attagene CIS-FACTORIAL HepG2 Assay for human Bone Morphogenetic Protein (BMP) Response Element (BRE) (AID 2282933); settings: HepG2 BMP response element reporter, Attagene transcription factor profiling; actives raise or lower the signal
In short: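 Endogenous transcription factor activity at a BMP response element was monitored in transfected HepG2 cells 24 h after dosing. Fluorescent RT-PCR products were resolved by capillary electrophoresis, and activity was fitted in both directions versus DMSO.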

[9] = target: Retinoic acid receptor alpha (Homo sapiens) (UniProt P10276); assay: ATG_DR5_RAR_CIS: Attagene CIS-FACTORIAL HepG2 Assay for human Retinoic Acid Receptor Alpha (RARE), DR5 submotif (AID 2282934); settings: HepG2 Attagene cis-factorial RARE DR5 reporter, mRNA; actives raise or lower the signal;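 on AC50: reporter responds to endogenous RAR alpha beta and gamma in HepG2 not RARA alone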
Sequence of Retinoic acid receptor alpha (Homo sapiens) (P10276 whole entry, looked up): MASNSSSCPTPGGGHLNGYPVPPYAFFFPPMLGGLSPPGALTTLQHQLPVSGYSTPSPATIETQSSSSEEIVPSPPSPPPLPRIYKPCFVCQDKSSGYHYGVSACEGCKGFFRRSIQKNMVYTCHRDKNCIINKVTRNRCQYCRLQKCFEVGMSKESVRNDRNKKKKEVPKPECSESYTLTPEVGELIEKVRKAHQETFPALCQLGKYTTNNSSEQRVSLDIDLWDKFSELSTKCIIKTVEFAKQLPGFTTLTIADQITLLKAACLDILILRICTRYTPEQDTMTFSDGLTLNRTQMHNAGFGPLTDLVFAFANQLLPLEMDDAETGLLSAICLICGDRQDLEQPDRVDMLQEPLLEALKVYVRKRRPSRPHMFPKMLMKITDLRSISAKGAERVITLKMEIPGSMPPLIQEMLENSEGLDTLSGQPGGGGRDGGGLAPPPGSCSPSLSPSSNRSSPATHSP
In short: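 HepG2 cells transiently transfected with multiplexed reporter units under cis (DR5 RARE) promoters, so endogenous transcription factor activity is measured. After 24 h compound exposure, reporter mRNA is quantified by RT-PCR with fluorescent labelling and capillary electrophoresis; bidirectional fitting versus DMSO.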

[10] = target: Transcription factor E2F1 (Homo sapiens) (UniProt Q01094); assay: ATG_E2F_CIS: Attagene CIS-FACTORIAL HepG2 Assay for human E2F Transcription Factor 1 (AID 2282935); settings: HepG2 Attagene cis-reporter, E2F reporter RNA transcripts; actives raise or lower the signal
Sequence of Transcription factor E2F1 (Homo sapiens) (Q01094 whole entry, looked up): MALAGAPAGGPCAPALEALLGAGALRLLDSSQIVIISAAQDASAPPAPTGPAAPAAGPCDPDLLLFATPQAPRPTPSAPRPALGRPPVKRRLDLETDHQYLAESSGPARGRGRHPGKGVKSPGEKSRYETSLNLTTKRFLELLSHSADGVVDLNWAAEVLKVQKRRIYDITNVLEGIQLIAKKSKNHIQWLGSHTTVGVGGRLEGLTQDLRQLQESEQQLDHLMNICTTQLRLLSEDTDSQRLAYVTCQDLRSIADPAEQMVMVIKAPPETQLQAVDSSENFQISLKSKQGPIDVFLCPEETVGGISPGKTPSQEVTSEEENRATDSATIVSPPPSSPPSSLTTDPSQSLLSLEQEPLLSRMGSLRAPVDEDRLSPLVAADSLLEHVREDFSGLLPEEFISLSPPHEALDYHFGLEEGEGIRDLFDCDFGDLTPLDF
In short: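 HepG2 cells transiently transfected with multiplexed cis-element reporter units, dosed for 24 h. Reporter mRNA measured by RT-PCR, 6-FAM primer-extension labeling, HpaI digestion and capillary electrophoresis; bidirectional fit versus DMSO baseline.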

[11] = ATG_E_Box_CIS: Attagene CIS-FACTORIAL HepG2 Assay for human Enhancer Box (E-box) (AID 2282936); settings: HepG2 E-box cis-reporter transcription, actives raise or lower the signal
In short: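 HepG2 cells transiently transfected with multiplexed cis-element reporter units sensing endogenous transcription factor activity; 24 h compound exposure. Reporter mRNA measured by RT-PCR, 6-FAM primer extension, HpaI digestion and capillary electrophoresis; bidirectional fit versus DMSO.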

[12] = ATG_M_61_CIS: Attagene CIS-FACTORIAL HepG2 Assay for M61 Transcription Factor (Internal Marker) (AID 2282937); settings: HepG2 Attagene CIS-FACTORIAL M61 internal marker reporter; actives raise or lower the signal
In short: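 HepG2 cells transiently transfected with cis-element-driven multiple reporter transcription units, dosed for 24 h. Reporter mRNA measured by RT-PCR, 6-FAM primer-extension labelling, HpaI digestion and capillary electrophoresis; bidirectional fit versus DMSO baseline.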

[13] = ATG_EGR_CIS: Attagene CIS-FACTORIAL HepG2 Assay for human Early Growth Response 1 (EGR1) (AID 2282938); settings: HepG2 Attagene CIS-FACTORIAL EGR reporter mRNA; actives raise or lower the signal
In short: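 HepG2 cells transiently transfected with cis-promoter-driven multiplexed reporter transcription units; reporter mRNA measured 24 h after compound dosing by RT-PCR, 6-FAM primer extension, HpaI digestion and capillary electrophoresis. Bidirectional fit versus DMSO baseline.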

[14] = ATG_M_19_CIS: Attagene CIS-FACTORIAL HepG2 Assay for M19 Transcription Factor (Internal Marker) (AID 2282939); settings: HepG2 Attagene CIS-FACTORIAL M19 internal marker reporter; actives raise or lower the signal
In short: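 Background-control endpoint from a multiplexed HepG2 reporter panel. Cells carrying cis-regulated reporter constructs are treated 24 h, then reporter transcripts are amplified, fluorescently labelled and sized by capillary electrophoresis. DMSO defines baseline.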

[15] = ATG_Ets_CIS: Attagene CIS-FACTORIAL HepG2 Assay for human Erythroblast Transformation Specific (ETS) (AID 2282941); settings: HepG2 ETS cis-reporter transcription, actives raise or lower the signal
In short: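 Steps: transfect HepG2 with multiple reporter units; treat compound 24 h; isolate RNA, DNase-treat, reverse-transcribe; PCR-amplify, label with 6-FAM, digest with HpaI; separate by capillary electrophoresis. Activity fitted both directions versus DMSO.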

[16] = target: Hepatocyte nuclear factor 3-beta (Homo sapiens) (UniProt Q9Y261); assay: ATG_FoxA2_CIS: Attagene CIS-FACTORIAL HepG2 Assay for human Forkhead box A2 (FOXA2) (AID 2282942); settings: HepG2 cis-reporter transcription factor activity, 24 h; actives raise or lower the signal
Sequence of Hepatocyte nuclear factor 3-beta (Homo sapiens) (Q9Y261 whole entry, looked up): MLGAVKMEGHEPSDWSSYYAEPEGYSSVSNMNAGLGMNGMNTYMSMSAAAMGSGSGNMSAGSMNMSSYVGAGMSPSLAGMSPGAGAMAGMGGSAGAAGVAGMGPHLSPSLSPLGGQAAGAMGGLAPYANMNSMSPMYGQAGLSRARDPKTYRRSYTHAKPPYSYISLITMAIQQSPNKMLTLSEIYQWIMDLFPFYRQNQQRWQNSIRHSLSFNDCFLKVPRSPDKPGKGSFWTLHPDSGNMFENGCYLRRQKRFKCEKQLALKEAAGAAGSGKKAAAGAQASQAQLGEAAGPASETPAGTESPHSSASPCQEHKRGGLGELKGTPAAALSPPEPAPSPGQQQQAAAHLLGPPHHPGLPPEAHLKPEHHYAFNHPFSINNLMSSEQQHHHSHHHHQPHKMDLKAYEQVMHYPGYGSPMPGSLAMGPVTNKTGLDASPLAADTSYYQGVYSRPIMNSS
In short: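 HepG2 cells transiently transfected with multiple cis-regulated reporter transcription units, dosed for 24 h. Reporter mRNA measured by RT-PCR, 6-FAM labelling, HpaI digestion and capillary electrophoresis; bidirectional fitting against DMSO baseline.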

[17] = ATG_FoxO_CIS: Attagene CIS-FACTORIAL HepG2 Assay for human Forkhead box O (FoxO) (AID 2282943); settings: HepG2 Attagene cis-reporter, FoxO element, mRNA; actives raise or lower the signal
In short: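 HepG2 cells transiently transfected with cis-promoter-driven multiple reporter transcription units; 24 h after chemical dosing, reporter mRNA quantified by RT-PCR, fluorescent primer extension, HpaI digestion and capillary electrophoresis. Bidirectional fitting versus DMSO baseline.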

[18] = ATG_GATA_CIS: Attagene CIS-FACTORIAL HepG2 Assay for human GATA Binding Protein (AID 2282944); settings: HepG2 GATA cis-element reporter, Attagene multiplex mRNA; actives raise or lower the signal
In short: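 Endogenous transcription factor activity was captured through cis-promoter-driven reporters in transfected HepG2 cells. After 24 h exposure, reporter transcripts were quantified by RT-PCR with fluorescent capillary electrophoresis, and responses fitted both directions against DMSO.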

[19] = ATG_GLI_CIS: Attagene CIS-FACTORIAL HepG2 Assay for human Zinc Finger Protein GLI1 (AID 2282945); settings: HepG2, Attagene cis-factorial reporter mRNA, GLI element; actives raise or lower the signal
In short: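 HepG2 cells transiently transfected with cis-promoter multiplexed reporter units report endogenous transcription factor activity. After 24 h chemical exposure, reporter mRNA was quantified by RT-PCR, 6-FAM labelling, HpaI digestion and capillary electrophoresis, with bidirectional fitting against DMSO.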

Measured: AC50

Clc1cc(Cl)c(-c2c(Cl)c(Cl)cc(Cl)c2Cl)cc1Cl
active: [3] 30.4 µM | [4] 21.8 µM | [6] 35 µM
inactive: all other assays above

O=[N+]([O-])c1ccc(O)cc1C(F)(F)F
active: [1] 48 µM | [2] 58.8 µM | [3] 100 µM | [5] 53.8 µM | [6] 71.8 µM | [7] 26.4 µM | [8] 37.5 µM
not listed: [18]
inactive: all other assays above

COC(=O)c1ccc([N+](=O)[O-])cc1
inactive: all assays above

CCCCCCC(C)Nc1ccc(Nc2ccccc2)cc1 (stereo not drawn)
active: [3] 21.8 µM | [4] 44.4 µM | [6] 28.9 µM | [8] 50.5 µM
inactive: all other assays above

N#Cc1ccc(CC(=O)c2cccc(C(F)(F)F)c2)cc1
active: [8] 128 µM | [11] 170 µM
inactive: all other assays above

ClC(c1ccccc1)(c1ccccc1)c1ccccc1
active: [4] 5.95 µM
not listed: [16] | [18]
inactive: all other assays above

C=CCN(CC=C)CC=C
not listed: [14]
inactive: all other assays above

c1ccc2cc(Nc3ccc(Nc4ccc5ccccc5c4)cc3)ccc2c1
active: [5] 4 µM
not listed: [14]
inactive: all other assays above

Cc1c(C2(c3cc(Br)c(O)c(Br)c3C)OS(=O)(=O)c3ccccc32)cc(Br)c(O)c1Br
active: [5] 32.5 µM
not listed: [10]
inactive: all other assays above

O=c1c(O)c(-c2ccc(O)cc2)oc2cc(O)cc(O)c12
active: [3] 9.22 µM
not listed: [15]
inactive: all other assays above

CCOC(=O)C1OC1c1ccccc1 (stereo not drawn)
active: [3] 38.6 µM | [4] 37.6 µM | [5] 11.5 µM | [6] 43.6 µM | [9] 49.9 µM | [11] 57 µM
not listed: [10] | [14]
inactive: all other assays above

CC=Cc1ccc(OCC)c(O)c1
active: [5] 11.3 µM
not listed: [10] | [14] | [16]
inactive: all other assays above

CCOc1ccc(NC(=O)CC(C)=O)cc1
not listed: [15] | [18]
inactive: all other assays above

C=C(C)CNCC
not listed: [10] | [18]
inactive: all other assays above

O=C1NC2NC(=O)NC2N1 (stereo not drawn)
not listed: [15]
inactive: all other assays above

From PubChem BioAssay (EPA / NIEHS)
